Assay outcomes as filed in PubChem BioAssay.
ATXN viability = cell viability loss in ATXN counter-screen; actives 0.49% (n = 400,000); AID 651635; S2 cells (HEK-293 line with an ATXN2-luciferase reporter) viability, CellTiter-Fluor protease fluorescence, 24 h; Potency, µM (top dose mostly 56.7 µM), usual class: cytotoxic; note: nearly all actives have a fitted effect of over 40% in size
IL-1B inflam inh = blocks inflammasome-driven IL-1 beta release; THP-1 LPS/ATP IL-1B secretion, AlphaLISA, 16 h; active compounds read low; activity change, % at 57.5 µM; actives 4.7% (n = 360,000); in the data active = activity change below about -50%; inconclusive = mostly about -30% to -49%
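THP-1 cells pretreated 1 hr with compounds (up to 57.5 uM final), then stimulated with LPS (250 ng/mL final) plus ATP (1.25 mM final); secreted IL-1B measured by AlphaLISA after 16 hr, decreased signal indicating inhibition.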
ATXN2 expr inh = ATXN2 expression inhibition; HEK-293 ATXN2-luciferase reporter, luminescence, 24 h; Potency, µM (highest dose often 57 µM), hits mostly inhibitors; actives 0.72% (n = 360,000); AID 1745845; note: nearly all actives have a fitted effect of over 55% in size
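qHTS (up to 57 uM final) was run with 24 h compound exposure of reporter cells at 37 °C. Each well was multiplexed: SteadyGlo luminescence measured ATXN2-luciferase expression after a fluorogenic Gly-Phe-AFC viability readout (25 uM final).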
SW480 rerep = inducers of DNA re-replication in SW480 colon cancer cells | Potency, µM (titrated, usually from 46.1 µM), usual class: activators | AID 624297 | SW480 DNA re-replication, Hoechst DNA content imaging, 48 h | actives 1.8% (n = 340,000); note: nearly all actives have a fitted effect of over 55% in size
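First, 250 cells per well were seeded. Next, compound or vehicle (23 nL) was pinned in, plates sat 48 hr at 37 C. Finally Hoechst was added for 40 min before fluorescence scanning.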
MCF10A rerep = induces DNA re-replication in MCF 10a normal breast cells | AID 624296 | actives 2.9% (n = 350,000) | Potency, µM (top dose mostly 46.1 µM), actives largely listed as activators | MCF 10A DNA re-replication, Hoechst nuclear intensity, 48 h; note: nearly all actives have a fitted effect of over 50% in size
PINK1 expr mod = PINK1 expression modulation; PINK1 immunofluorescence, high-content cytometry, 24 h; Potency, µM (doses to about 76.6 µM), hits mostly activators; actives 0.2% (n = 410,000); active = well fitted activation curve with a large enough effect; inconclusive = small, poorly fitted or top-dose-only effect; cell line not stated here; note: nearly all actives have a fitted effect of over 65% in size
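Fluorescence from anti-PINK1 antibody, together with nuclear and cell stains, was scanned on a laser-scanning cytometer. Before staining, stable-line cells were incubated 24 hours with compounds at 5 concentrations; primary antibody 12 h at 10 degrees C.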
Hits are given with their value; i = inactive; ? = inconclusive; nt = no result given; ! = not active in a repeat; [ ] = dose if it differs, or a comment. An excerpt weighted towards active compounds, which were near 7.1% of everything screened. Unless noted, calls come from the whole dose curve; as a rule, active = well fitted curve in the direction sought with a large enough effect; inconclusive = small, poorly fitted or top-dose-only effect, or another doubt; inactive = no such curve, though single readings can be large; an effect the other way counts as inactive or inconclusive.

SMILES	ATXN viability	IL-1B inflam inh	ATXN2 expr inh	SW480 rerep	MCF10A rerep	PINK1 expr mod
C=CCn1c(C)cc(C2=NNC(=NCc3ccccc3)SC2)c1C	i	i	i	?	?	?
O=[N+]([O-])c1cc(S(=O)(=O)C(F)(F)F)ccc1Sc1nc2ccccc2[nH]1	?	-102.9	?	?	3.66µM	i
O=S(=O)(NCCC1=CCCCC1)c1ccc(OC(F)(F)F)cc1	i	-90.9	i	i	?	i
CN1CCN(C(=O)CSc2nc(-c3cccs3)cc(-c3cccs3)c2C#N)CC1	i	i	i	?	21µM	i
Cc1ccc(C(NC(=O)N2CCCCC2)=C(Cl)Cl)cc1F	i	-71	?	6.5µM	16µM	i
N#Cc1cc2cc3c(cc2nc1NCCNC(=S)NCCCN1CCOCC1)OCO3	i	i	i	?	20.6µM	i
COC(=O)[C@@H]1C[C@@H](NC(=O)c2ccc(C(F)(F)F)cc2)CN1Cc1cccc(O)c1	i	nt	nt	nt	nt	i
COc1ccc(NC(=O)COc2cccc(C(F)(F)F)c2)cn1	i	i	i	i	i	i
Cc1ccc(CN2C(=O)S/C(=C\c3ccccc3OCC(=O)O)C2=O)cc1	?	i	nt	i	i	i
CCCOc1ccc(CNC(=O)C(CC)n2nc(C)c3sc4ccccc4c3c2=O)cc1 (centres undefined)	nt	nt	nt	nt	nt	i
Brc1ccc2c(c1)-c1ccccc1C1=NCCN12	?	-103.7	nt	nt	nt	i
CCCCOc1ccc(C(=O)NNC(=O)c2cnccn2)cc1OC	i	-73	?	?	i	i
COc1cc(/C=N/NC(=O)NC23CC4CC(CC(C4)C2)C3)ccc1OCC(N)=O	i	i	nt	i	i	i
O=C(NNc1nc2c(F)cc(F)cc2s1)C1COc2ccccc2O1 (centres undefined)	i	i	i	i	0.92µM	i
COc1ccc(/C=C2/SC(=O)N(CCNC(=O)C3CCCN3C(=O)c3cccs3)C2=O)cc1 (centres undefined)	i	-149	nt	i	i	i
Fc1ccc(-n2cc(-c3ccccc3)c3c(N4CCOCC4)ncnc32)cc1	i	i	i	i	?	i
COc1cc(C(=O)N2CCN(c3cc(Cl)ccc3Cl)CC2)cc(OC)c1OC	?	i	i	1.2µM	?	i
COCCCNCCCOc1ccc(Cl)cc1Br	nt	i	nt	i	i	nt
Cc1cccc(C(=O)N=c2c(C#N)cc3c(=O)n4cccc(C)c4nc3n2Cc2ccco2)c1	i	i	i	23.1µM	18.4µM	i
OCCN1CCN(c2ncnc3c2sc2nc(N4CCOCC4)c4c(c23)CCC4)CC1	i	-77	i	i	i	i
O=C(c1c2c(nc3ccccc13)C(=O)N(C1CCCCC1)C2)N1CCN(c2ccc(F)cc2)CC1	nt	nt	nt	nt	nt	i
COc1ccc2c(c1)cc1c(=O)n(CC(=O)NC3CC3)nc(C)n12	i	nt	i	nt	nt	i
CCN1CCN(CCNC(=O)CCc2c(C)c3c(C)nn(-c4ccccc4)c3n(C)c2=O)CC1	?	-61	i	?	i	i
CCN(CC)c1ccc2cc(-c3nc(-c4ccc(Cl)cc4Cl)cs3)c(=O)oc2c1	i	nt	i	nt	nt	i
O=C(CSc1n[nH]c(-c2ccc(Cl)cc2Cl)n1)Nc1ccccn1	i	i	i	i	i	i
SMILES	ATXN viability	IL-1B inflam inh	ATXN2 expr inh	SW480 rerep	MCF10A rerep	PINK1 expr mod
COCCn1c(SCC(=O)c2c(C)[nH]c3ccccc23)nc2cc(C(=O)NC(C)C)ccc2c1=O	i	nt	i	nt	nt	i
CC[n+]1c(/C=C(\C)Nc2ccccc2)sc2ccccc21	i	-80	?	i	i	i
CCCCN(C)CC(O)Cn1cc(/C=C/C(=O)c2ccc(OC)c(OC)c2)c2ccccc21 (centres undefined)	nt	nt	22µM	nt	nt	i
Fc1ccc(NC(=S)NNc2ncc(C(F)(F)F)cc2Cl)c(F)c1	i	i	14µM	?	i	10µM
CCC(C)[C@H]1O[C@]2(C=C[C@@H]1C)C[C@@H]1C[C@@H](C/C=C(\C)[C@@H](O[C@H]3C[C@H](OC)[C@@H](O[C@H]4C[C@H](OC)[C@H](NC(C)=O)[C@H](C)O4)[C@H](C)O3)[C@@H](C)/C=C/C=C3\CO[C@@H]4[C@H](O)C(C)=C[C@@H](C(=O)O1)[C@]34O)O2 (some centres undefined)	3.2µM!	nt	nt	nt	nt	nt
CC(=O)c1ccc(NC(=O)CSc2nnc(-c3ccoc3C)n2Cc2ccccc2)cc1	i	-67	i	i	i	i
Cc1ccc(-n2cnc3c(sc4nc(N5CCOCC5)c5c(c43)CCCC5)c2=O)cc1	i	i	i	i	i	i
Cc1cc(C)c2sc(N(CCN(C)C)C(=O)CCS(=O)(=O)c3ccccc3)nc2c1	?	i	?	i	?	i
CC(=O)Nc1ccc(C=NNc2ccc([N+](=O)[O-])cc2S(=O)(=O)Nc2ccccc2C(=O)O)cc1	i	i	i	i	21µM	i
CC(NC(=S)NC1CCCCC1)c1ccc(C(C)(C)C)cc1 (centres undefined)	i	i	?	i	5.8µM	?
O=C(CCCSc1ccccc1)Nc1nc(-c2ccco2)c(-c2ccco2)s1	?	?	i	i	15µM	i
Cc1ccc(-c2nnc(N3CCN(C(=O)COc4ccccc4)CC3)c3ccccc23)cc1	i	-79	?	i	?	i
COC(=O)c1cccc(-n2c(C)cc(C=O)c2C)c1	i	i	i	i	i	i
CN(C)C1=NCCN1CCCC1CCCCC1	i	?	i	23µM	?	i
CCOC(=O)c1cc2c(=O)n3ccccc3nc2n(Cc2ccco2)c1=NC(=O)c1cccnc1	nt	i	i	6.51µM	?	i
O=C(Nc1ccccc1)Nc1ccc2ncoc2c1	nt	-63	i	i	i	i
O=C(Nc1ccc(C(=O)N2CCOCC2)cc1)c1ccccc1	i	i	i	i[9.22 µM]	i	i
O=C(c1cc2ccccc2[nH]1)c1cc2cc(O)ccc2[nH]1	nt	nt	nt	nt	nt	i
CC1(C)CC(=O)C2=C(C1)NC1=C(C(=O)c3ccccc31)C2c1ccc(Cl)cc1 (centres undefined)	?	-54.2	i	i	?	?
COc1ccccc1CNC(=O)c1ccc(-c2nc(CS(=O)c3ccc(C)cc3)c(C)o2)cc1 (centres undefined)	i	nt	i	nt	nt	i
CCCCNC(=O)c1cc2nc(-c3ccc(OC)cc3)cc(C(F)(F)F)n2n1	nt	i	nt	nt	nt	i
CCOC(=O)C1=C(c2ccccc2)OC(N)=C(C#N)C1c1ccc(Cl)s1 (centres undefined)	i	i	i	i	i	i
COc1cc(C(=O)Nc2nnc(C3CC3)s2)ccc1OCc1c(C)noc1C	i	i	i	i	i	i
NC1=NC(=Nc2ccc(S(N)(=O)=O)cc2)c2ccccc21	i	i	i	i	i	i
Cc1ccc(Cl)cc1N1C(=O)N(Cc2ccc(C#N)cc2)c2ccccc2S1(=O)=O	i	nt	i	nt	nt	i
O=C(NCc1nnnn1-c1ccc(F)cc1)c1ccc([N+](=O)[O-])o1	i	-96.9	i	?	?	i
CCOc1ccc(NC(=O)OCCN2CCN(CCc3ccccc3)C(C)C2)cc1 (centres undefined)	?	-70	i	i	?	i
